From PubChem
Anthrax LF inh2: inhibitors of Bacillus anthracis lethal factor protease | P15917 | multiplex microsphere protease cleavage assay, LF | inhibition, % at 10 µM | 360,000 compounds, 0.12% hits | AID 588501; note: plate controls were buffer without enzyme for full effect and enzyme alone for no effect
Autofluor counter: compound fluorescence in toxin protease inhibitor counterscreen; compound autofluorescence counterscreen, microsphere flow cytometry; stronger effect = higher value; fluorescence intensity (no concentration beside the values); 360,000 compounds, 3.1% hits; AID 624483; in the data active = fluorescence intensity above about 16000; inconclusive = no clear call, values can overlap the other calls
GDH-TPI counter-1: GDH-TPI coupled enzyme inhibition counter-screen. inhibition, % at 4.8 µM. GDH-TPI coupled enzyme counterscreen, NADH absorbance. AID 588335. 360,000 compounds, 1.2% hits; in the data active = inhibition above about 30%;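 note: 0% = DMSO wells and 100% = wells lacking the enzyme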
FBA Mtb inh: inhibits M. tuberculosis FBA enzyme | P9WQA3 | purified M. tuberculosis FBA, fluorescence read-out | inhibition, % at 1 µM | 360,000 compounds, 2.3% hits; in the data active = inhibition above about 27%;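 note: 0% = vehicle and 100% = reference inhibitor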
Target sequence (P9WQA3 whole entry, looked up): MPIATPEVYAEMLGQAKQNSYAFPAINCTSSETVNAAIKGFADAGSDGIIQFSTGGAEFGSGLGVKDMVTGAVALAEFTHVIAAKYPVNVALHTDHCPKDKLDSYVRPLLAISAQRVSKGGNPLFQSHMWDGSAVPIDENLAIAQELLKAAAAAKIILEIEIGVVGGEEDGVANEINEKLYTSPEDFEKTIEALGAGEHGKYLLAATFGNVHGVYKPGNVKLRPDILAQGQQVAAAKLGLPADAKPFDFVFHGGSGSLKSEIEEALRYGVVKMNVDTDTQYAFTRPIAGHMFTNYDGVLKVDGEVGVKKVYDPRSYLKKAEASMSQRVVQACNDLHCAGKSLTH
BoNT-A LC inh2: blocks Botulinum neurotoxin A light chain protease. AID 588499. 360,000 compounds, 0.17% hits. inhibition, % at 10 µM. multiplex microsphere protease substrate cleavage, flow cytometry; note: plate controls were buffer without enzyme for full effect and enzyme alone for no effect
BoNT-F LC inh: blocks Botulinum neurotoxin F light chain protease. Multiplex microsphere protease cleavage assay, flow cytometry. inhibition, % at 10 µM. 360,000 compounds, 0.22% hits. AID 588497; in the data active = inhibition above about 35%, passing the limit was not always enough; inconclusive = no clear call, values can overlap the other calls; note: plate controls were buffer without enzyme for full effect and enzyme alone for no effect
Mtb FBA inh conf: confirmation of M. tuberculosis fructose-bisphosphate aldolase inhibitors. AID 651616. inhibition, % at 1 µM. shares compounds with FBA Mtb inh. 5,600 compounds, 78% hits. purified M. tuberculosis FBA, fluorescence read-out; in the data active = inhibition above about 27%;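 note: 0% = vehicle wells and 100% = reference inhibitor wells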
GDH-TPI counter-2: GDH-TPI inhibition counter-screen for FBA inhibitors | shares compounds with FBA Mtb inh | GDH-TPI coupled enzyme counterscreen, fluorescence | inhibition, % at 1 µM | 5,600 compounds, 81% hits | AID 652141; in the data active = inhibition above about 10%
GDH-TPI dose: counter-screen for M. tuberculosis FBA inhibitors: GDH-TPI dose response. 170 compounds, 79% hits. GDH-TPI coupled enzyme assay, fluorescence, artifact counterscreen. shares compounds with FBA Mtb inh. IC50, µM; call rule not given here
An asterisk follows results filed as active; ! = not active in a repeat. Compounds with a hit are over-represented: about 6.6% of the library has one in this group of screens. Cut-off read from the data, not from the text of the source, unless noted: active = inhibition above about 30%; inconclusive = no clear call, values can overlap the other calls; inactive = below that.

Cc1sccc1/C=N/NC(=O)c1ccco1 was read as Anthrax LF inh2 -0.6, Autofluor counter 5866, GDH-TPI counter-1 27.6, FBA Mtb inh -1.1, BoNT-A LC inh2 -1.4 and BoNT-F LC inh 4.0.
Screening CCC1Oc2ccc(C)cc2N(CC(=O)NCCCN2CCCCC2C)C1=O (centres undefined) returned Anthrax LF inh2 -3.3, Autofluor counter 5358, GDH-TPI counter-1 7.6, FBA Mtb inh 0.7, BoNT-A LC inh2 0.9 and BoNT-F LC inh 7.3.
For CCOC(=O)/C(N=Nc1ccc(C(=O)O)cc1[N+](=O)[O-])=C(\C)O the results were Anthrax LF inh2 -1.5, Autofluor counter 4406, GDH-TPI counter-1 6.0, FBA Mtb inh -1.1, BoNT-A LC inh2 0.0 and BoNT-F LC inh -9.5.
Screening CCn1c(SCC(=O)Nc2oc(-c3ccccc3)c(-c3ccccc3)c2C#N)nnc1-c1cc(OC)cc(OC)c1 returned Anthrax LF inh2 -4.4, Autofluor counter 11256, GDH-TPI counter-1 15.4, FBA Mtb inh -0.7, BoNT-A LC inh2 0.0 and BoNT-F LC inh -0.4.
`CCN1CCN(Cc2ccc(NC(=O)Nc3ccccc3)cc2)CC1` gave Anthrax LF inh2 -6.6, Autofluor counter 6065, GDH-TPI counter-1 -11.1, FBA Mtb inh 4.0, BoNT-A LC inh2 0.4 and BoNT-F LC inh 2.0.
Screening Fc1ccc(-c2csc(Nc3ccccn3)n2)cc1 returned Anthrax LF inh2 2.7, Autofluor counter 3961, GDH-TPI counter-1 6.5, FBA Mtb inh -2.1, BoNT-A LC inh2 -1.5 and BoNT-F LC inh 10.6.
`Cc1sc2nc(-c3ccccn3)[nH]c(=O)c2c1-c1ccccc1` gave Anthrax LF inh2 -4.6, Autofluor counter 4649, GDH-TPI counter-1 7.3, FBA Mtb inh 31.4*, BoNT-A LC inh2 -2.5, BoNT-F LC inh -5.2, Mtb FBA inh conf 46.4* and GDH-TPI counter-2 37.4*.
For CCOc1ccc(-c2cc(C)n3nc(C(N)=O)cc3n2)cc1 the results were Anthrax LF inh2 6.7, Autofluor counter 2728, GDH-TPI counter-1 5.1, FBA Mtb inh 52.5*, BoNT-A LC inh2 4.4, BoNT-F LC inh -5.5, Mtb FBA inh conf -1.9 and GDH-TPI counter-2 -1.1.
`COc1cccc(C(O)c2nc(/C=C/c3ccc(C(F)(F)F)cc3)cs2)c1` (centres undefined) gave Anthrax LF inh2 -0.5, Autofluor counter 3531, GDH-TPI counter-1 8.0, FBA Mtb inh -3.6, BoNT-A LC inh2 0.3 and BoNT-F LC inh 2.1.
`CCCOC(=O)c1cc(-c2ccc(C=O)o2)ccc1Cl` gave Anthrax LF inh2 -0.3, Autofluor counter 2278, GDH-TPI counter-1 27.6, FBA Mtb inh 97.3*, BoNT-A LC inh2 0.1, BoNT-F LC inh 1.0, Mtb FBA inh conf 7.0 and GDH-TPI counter-2 -4.5.
CCOC(=O)c1c(-c2ccccc2)cn2c(C)cc(C)nc12 was read as Anthrax LF inh2 -1.8, Autofluor counter 4692, GDH-TPI counter-1 6.3, FBA Mtb inh 29.7*, BoNT-A LC inh2 -0.6, BoNT-F LC inh 7.6, Mtb FBA inh conf 89.6* and GDH-TPI counter-2 56.4*.
`CCOc1ccc(NC(=O)NCc2ccco2)cc1` gave Anthrax LF inh2 0.3, Autofluor counter 2086, GDH-TPI counter-1 2.9, FBA Mtb inh -3.4, BoNT-A LC inh2 0.3 and BoNT-F LC inh 5.9.
O=C(O)CSc1cccc2cccnc12 was read as Anthrax LF inh2 -6.5, Autofluor counter 7236, GDH-TPI counter-1 -0.7, FBA Mtb inh 27.4*!, BoNT-A LC inh2 -1.7, BoNT-F LC inh -9.2, Mtb FBA inh conf 7.5 and GDH-TPI counter-2 10.3*.
Screening O=C(O)CCc1nn2c3ccccc3nc2n(CCN2CCCCC2)c1=O returned Anthrax LF inh2 -3.1, Autofluor counter 2471, GDH-TPI counter-1 20.1, FBA Mtb inh 34.6*, BoNT-A LC inh2 0.0, BoNT-F LC inh 2.8, Mtb FBA inh conf 117.4* and GDH-TPI counter-2 88.2*.
